Test results reported in PubChem BioAssay (Tox21).
“And” between values parts separate entries of the source, which are not always exact repeats. Equal values may be shown once. Records with an inconclusive call do not appear. Entries that show only a call come without a potency. The source made the active and inactive calls. Unless noted, the call rests on the fitted dose curve.

Tests used:
[1] = Nuclear factor erythroid 2-related factor 2/antioxidant responsive element (Nrf2/ARE) small molecule agonists: qHTS cell viability counter screen in human keratinocytes (AID 1919968; active means well fitted curve in the direction sought with a large enough effect in the repeat runs; an effect the other way counts as inactive or inconclusive; further: nearly all actives have a fitted effect of over 55% in size)
Procedure, shortened: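 HaCaT ARE reporter line, 1,500 cells/well; 5 h settle, 37 C/5% CO2; cpd in DMSO pinned; 23 h exposure; CellTiter-Fluor, 1 h; fluorescence.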

[2] = Nuclear factor erythroid 2-related factor 2/antioxidant responsive element (Nrf2/ARE) small molecule agonists: luciferase reporter gene qHTS assay in human keratinocytes (AID 1919969); further: nearly all actives have a fitted effect of over 35% in size; further: potency means the concentration at half of the fitted maximal effect
[3] = molecular target: Gonadotropin-releasing hormone receptor (Homo sapiens) (UniProt P30968); assay: Human gonadotropin-releasing hormone receptor (GnRHR) small molecule agonists, calcium flux assay in GnRHR-HEK293 cells (AID 1920063); further: nearly all actives have a fitted effect of over 35% in size
Sequence of Gonadotropin-releasing hormone receptor (Homo sapiens) (P30968 whole entry, looked up): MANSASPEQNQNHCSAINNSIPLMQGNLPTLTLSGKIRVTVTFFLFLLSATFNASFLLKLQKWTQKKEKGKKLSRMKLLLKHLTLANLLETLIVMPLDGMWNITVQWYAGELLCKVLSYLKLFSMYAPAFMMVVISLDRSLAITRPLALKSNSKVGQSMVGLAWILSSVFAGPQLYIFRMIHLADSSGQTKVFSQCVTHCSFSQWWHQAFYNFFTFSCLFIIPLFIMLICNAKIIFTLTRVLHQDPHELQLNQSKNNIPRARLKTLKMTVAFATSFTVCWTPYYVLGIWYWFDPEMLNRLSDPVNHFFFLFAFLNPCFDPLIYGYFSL
Procedure, shortened: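 GnRHR-HEK293, 1500 cells/well, 18 h 37 C/5% CO2; Ca dye 1 h 37 C; cpd pinned (DMSO), agonist mode; kinetic FL 480/540, 3 min, 1 s reads; 15 conc, n=3.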

[4] = molecular target: KiSS-1 receptor (Homo sapiens) (UniProt Q969F8); assay: Human kisspeptin (KISS1R) small molecule agonists, calcium flux assay in KISS1R-HEK293 cells (AID 1920064; active means well fitted curve in the direction sought with a large enough effect in the repeat runs; an effect the other way counts as inactive or inconclusive)
Sequence of KiSS-1 receptor (Homo sapiens) (Q969F8 whole entry, looked up): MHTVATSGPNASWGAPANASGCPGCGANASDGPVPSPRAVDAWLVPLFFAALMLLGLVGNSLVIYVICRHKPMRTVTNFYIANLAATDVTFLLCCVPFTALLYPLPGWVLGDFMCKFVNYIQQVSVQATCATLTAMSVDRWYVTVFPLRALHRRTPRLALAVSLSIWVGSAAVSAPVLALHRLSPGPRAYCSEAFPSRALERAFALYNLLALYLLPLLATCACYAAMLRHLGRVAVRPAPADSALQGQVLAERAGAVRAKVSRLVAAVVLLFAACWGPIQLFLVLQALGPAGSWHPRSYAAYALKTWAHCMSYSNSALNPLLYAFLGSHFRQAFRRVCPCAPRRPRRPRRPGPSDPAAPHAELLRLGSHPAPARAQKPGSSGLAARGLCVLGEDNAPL
Procedure, shortened: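 Stable human KISS1R HEK293 line; 18 h plating, 37 C/5% CO2; calcium dye 1 h 37 C; compound pin transfer; kinetic fluorescence Ex/Em 480/540, 3 min.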

[5] = G protein-coupled receptor (GPCR) small molecule agonists, calcium flux assay: HEK293 wild type cell line counter screen (AID 1920065)
Procedure, shortened: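 Kinetic fluorescence at Ex/Em 480/540, recorded every second over 3 min, served as the read-out after compound addition. Each compound was tested at 15 concentrations in triplicate on cells pre-loaded with calcium dye for 1 h.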

[6] = p53 small molecule agonists, cell-based qHTS assay with human liver microsomes (AID 1963577)
Procedure, shortened: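 p53RE-bla reporter cells were pre-incubated 5 h at 37 C, then treated with compounds plus human liver microsomes (0.5 mg/mL final) and NADPH (0.5 mg/mL final) for 16 h at 37 C. Beta-lactamase activity was read by LiveBLAzer fluorescence after 2 h at room temperature.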

[7] = p53 small molecule agonists, cell-based qHTS assay with rat liver microsomes (AID 1963578)
Procedure, shortened: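 p53RE-bla cells were exposed to compounds together with rat liver microsomes (0.5 mg/mL final) and NADPH (0.5 mg/mL final) for 16 h at 37 C, then read by LiveBLAzer beta-lactamase fluorescence after 2 h at room temperature.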

[8] = p53 small molecule agonists, cell-based qHTS assay with human liver microsomes: qHTS cell viability counter screen (AID 1963579); further: nearly all actives have a fitted effect of over 45% in size
Procedure, shortened: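 p53RE-bla cells (4,000/well) were pre-incubated 5 h at 37 C, then given compounds in DMSO plus human liver microsomes (0.5 mg/mL final) and NADPH (0.5 mg/mL final) for 16 h at 37 C. Viability was read by CellTiter-Glo luminescence.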

[9] = p53 small molecule agonists, cell-based qHTS assay with rat liver microsomes: qHTS cell viability counter screen (AID 1963580); further: nearly all actives have a fitted effect of over 45% in size
Procedure, shortened: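 In HCT-116 cells carrying a p53 response element-bla reporter, compounds were metabolically activated in situ by rat liver microsomes with NADPH over 16 h. Cell ATP content then served as the cytotoxicity measure.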

[10] = p53 small molecule agonists, cell-based qHTS assay: qHTS cell viability counter screen (AID 1963581); further: nearly all actives have a fitted effect of over 45% in size
Procedure, shortened: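 HCT-116 p53RE-bla cells, 4,000/well, plated 5 h before compound pin transfer; 16 h at 37 C; bla substrate 2 h RT; then CellTiter-Glo, 30 min RT, luminescence.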

[11] = p53 small molecule agonists, cell-based qHTS assay (AID 1963582; active means well fitted activation curve with a large enough effect in the signal ratio in the repeat runs, not every such curve was filed as active; the % refers to the signal ratio; further: potency means the concentration at half of the fitted maximal effect)
Procedure, shortened: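 Reporter line: p53RE-bla. Pre-incubation 5 h, 37 C, 5% CO2; compound (DMSO, pin tool) 16 h, 37 C; B/G FRET substrate 2 h RT; fluorescence intensity read.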

[12] = molecular target: 5-hydroxytryptamine receptor 2A (Homo sapiens) (UniProt P28223); assay: 5-hydroxytryptamine receptor 2A (HTR2A) small molecule antagonists, cell-based qHTS assay (AID 1963586); further: nearly all actives have a fitted effect of over 45% in size
Sequence of 5-hydroxytryptamine receptor 2A (Homo sapiens) (P28223 whole entry, looked up): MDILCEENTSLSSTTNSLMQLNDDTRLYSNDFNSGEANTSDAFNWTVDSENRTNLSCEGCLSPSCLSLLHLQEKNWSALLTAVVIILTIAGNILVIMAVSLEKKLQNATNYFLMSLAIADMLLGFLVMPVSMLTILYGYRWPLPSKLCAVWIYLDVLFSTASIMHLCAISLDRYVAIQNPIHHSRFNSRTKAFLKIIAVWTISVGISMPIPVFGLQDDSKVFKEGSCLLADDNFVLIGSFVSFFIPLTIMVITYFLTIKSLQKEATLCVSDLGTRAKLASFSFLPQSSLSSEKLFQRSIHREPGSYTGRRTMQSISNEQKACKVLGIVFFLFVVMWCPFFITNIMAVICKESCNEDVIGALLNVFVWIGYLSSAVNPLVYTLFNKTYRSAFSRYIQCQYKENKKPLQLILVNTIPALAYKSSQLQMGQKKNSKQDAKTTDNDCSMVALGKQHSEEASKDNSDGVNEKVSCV
Procedure, shortened: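 Antagonist-mode intracellular calcium assay: DOI (4 nM) added after 5 min compound pre-incubation at room temperature to dye-loaded HTR2A-CHO cells. Fluorescence followed for 3 min, sampled every second.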

[13] = molecular target: 5-hydroxytryptamine receptor 2A (Homo sapiens) (UniProt P28223); assay: 5-hydroxytryptamine receptor 2A (HTR2A) small molecule agonists, cell-based qHTS assay (AID 1963587); further: nearly all actives have a fitted effect of over 30% in size
Procedure, shortened: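 HTR2A-CHO cells, plated 18 h at 37 C/5% CO2, dye-loaded 1 h at 37 C; compounds in DMSO added by pin tool (agonist mode). Intracellular calcium flux read as kinetic fluorescence on FDSS over 2 min at 1 s intervals.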

[14] = cAMP Responsive Elements (CRE) small molecule agonists, cell-based qHTS assay (AID 1963590)
Procedure, shortened: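 HEK 293T CRE-bla, 2,000 cells/well, 18 h preincubation 37 C/5% CO2; cpds (DMSO) pinned, 3 h; LiveBLAzer B/G FRET substrate, 2 h RT.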

[15] = cAMP Responsive Elements (CRE) small molecule antagonists, cell-based qHTS assay (AID 1963591; active means well fitted inhibition curve with a large enough effect in the signal ratio in the repeat runs, not every such curve was filed as active; the % refers to the signal ratio)
Procedure, shortened: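 Beta-lactamase reporter read by FRET substrate (LiveBLAzer B/G) after 2 h at room temperature. CRE-bla HEK293T cells had received compound plus 0.25 uM (final) NKH477 for 3 h at 37 °C.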

[16] = molecular target: Beta-2 adrenergic receptor (Homo sapiens) (UniProt P07550); assay: Adrenergic beta2 receptor (ADRB2) small molecule antagonists, cell-based qHTS assay (AID 1963592); further: series mostly up to about 92 µM; nearly all actives have a fitted effect of over 50% in size
Sequence of Beta-2 adrenergic receptor (Homo sapiens) (P07550 whole entry, looked up): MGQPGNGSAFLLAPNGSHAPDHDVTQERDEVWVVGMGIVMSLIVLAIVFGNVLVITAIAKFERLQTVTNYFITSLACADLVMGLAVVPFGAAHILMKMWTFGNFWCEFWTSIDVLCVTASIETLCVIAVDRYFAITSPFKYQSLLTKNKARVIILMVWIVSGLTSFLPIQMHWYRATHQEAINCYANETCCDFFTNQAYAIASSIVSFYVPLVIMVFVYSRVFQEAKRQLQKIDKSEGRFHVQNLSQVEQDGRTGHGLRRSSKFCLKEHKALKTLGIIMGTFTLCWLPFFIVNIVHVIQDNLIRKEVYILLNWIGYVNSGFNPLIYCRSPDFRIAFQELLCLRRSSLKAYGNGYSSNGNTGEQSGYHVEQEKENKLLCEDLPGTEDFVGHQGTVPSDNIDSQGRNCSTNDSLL
Procedure, shortened: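 Cells (CHO, stable ADRB2 overexpression) incubated 18-20hr at 37C; compounds added from DMSO; agonist mix (1nM isoproterenol, 100uM IBMX, 25uM Ro-20-1724) added; 0.5hr RT; d2-cAMP and anti-cAMP-cryptate added; 1hr RT; 665/615 nm read.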

[17] = molecular target: D(2) dopamine receptor (Homo sapiens) (UniProt P14416); assay: Dopamine D2 receptor (DRD2) small molecule agonists, cell-based qHTS assay (AID 1963594); further: nearly all actives have a fitted effect of over 35% in size
Sequence of D(2) dopamine receptor (Homo sapiens) (P14416 whole entry, looked up): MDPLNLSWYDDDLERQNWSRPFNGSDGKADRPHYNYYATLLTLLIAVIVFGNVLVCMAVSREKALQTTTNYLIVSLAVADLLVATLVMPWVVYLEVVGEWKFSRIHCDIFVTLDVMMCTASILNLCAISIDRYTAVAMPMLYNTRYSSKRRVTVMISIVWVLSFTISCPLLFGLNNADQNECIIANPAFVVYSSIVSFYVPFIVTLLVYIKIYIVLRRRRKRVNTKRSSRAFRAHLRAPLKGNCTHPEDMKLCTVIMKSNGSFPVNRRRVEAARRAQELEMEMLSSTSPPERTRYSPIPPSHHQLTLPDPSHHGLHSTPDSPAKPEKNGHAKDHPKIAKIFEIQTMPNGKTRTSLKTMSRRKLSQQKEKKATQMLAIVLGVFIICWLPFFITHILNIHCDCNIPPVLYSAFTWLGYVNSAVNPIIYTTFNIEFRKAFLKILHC
Procedure, shortened: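 HEK293 cells stably expressing DRD2 were cultured 24 h at 37 C, then given Ro20-1724 (0.1 mM final) and compounds for 10 min at room temperature. NKH477 (200nM) was then added for 30 min. cAMP was read by HTRF.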

[18] = molecular target: D(2) dopamine receptor (Homo sapiens) (UniProt P14416); assay: Dopamine D2 receptor (DRD2) small molecule antagonists, cell-based qHTS assay (AID 1963595; active means well fitted inhibition curve with a large enough effect in the signal ratio in the repeat runs, with a control signal flat; the % refers to the signal ratio)
Procedure, shortened: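 Cells were plated and grown for 24 h at 37 °C. Ro20-1724 (0.1 mM final) went in first, then compound for 10 min. NKH477 (200 nM) with quinpirole (12 nM) followed for 30 min at RT, then HTRF detection reagents for 1 h.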

[19] = molecular target: Muscarinic acetylcholine receptor M1 (Homo sapiens) (UniProt P11229); assay: Cholinergic receptor muscarinic 1 (CHRM1) small molecule agonists, cell-based qHTS assay (AID 1963589); further: nearly all actives have a fitted effect of over 35% in size
Sequence of Muscarinic acetylcholine receptor M1 (Homo sapiens) (P11229 whole entry, looked up): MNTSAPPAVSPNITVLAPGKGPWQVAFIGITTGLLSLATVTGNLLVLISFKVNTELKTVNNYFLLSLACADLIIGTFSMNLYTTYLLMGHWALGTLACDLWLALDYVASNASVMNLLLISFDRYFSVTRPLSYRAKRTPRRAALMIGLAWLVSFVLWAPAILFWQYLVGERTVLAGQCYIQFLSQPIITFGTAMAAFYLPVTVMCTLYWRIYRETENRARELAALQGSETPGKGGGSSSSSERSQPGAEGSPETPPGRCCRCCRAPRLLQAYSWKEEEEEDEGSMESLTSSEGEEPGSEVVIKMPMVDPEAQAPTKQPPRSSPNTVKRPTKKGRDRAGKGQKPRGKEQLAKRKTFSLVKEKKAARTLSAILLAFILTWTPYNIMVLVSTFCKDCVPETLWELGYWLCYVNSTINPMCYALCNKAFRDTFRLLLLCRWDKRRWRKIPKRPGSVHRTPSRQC
Procedure, shortened: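 Human M1 in stable CHO line; 18 h plating, 1 h dye load 37 C; cpd added (agonist mode); Ca2+ fluorescence kinetic read, 1 s intervals; 15 conc, 3 runs.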

[20] = molecular target: Beta-2 adrenergic receptor (Homo sapiens) (UniProt P07550); assay: Adrenergic beta2 receptor (ADRB2) small molecule agonists, cell-based qHTS assay (AID 1963593);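 further: CHO cells stably overexpressing human ADRB2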
Procedure, shortened: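 CHO cells stably over-expressing ADRB2 were plated overnight at 37C, then dosed with compounds plus a stimulation mix containing 100uM IBMX and 25uM Ro-20-1724 for 0.5hr at room temperature. cAMP was measured by HTRF competition, 1hr.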

Row | Structure (SMILES) | Potency [1] | Potency [2] | Potency [3] | Potency [4] | Potency [5] | Potency [6] | Potency [7] | Potency [8] | Potency [9] | Potency [10] | Potency [11] | Potency [12] | Potency [13] | Potency [14] | Potency [15] | Potency [16] | Potency [17] | Potency [18] | Potency [19] | Potency [20]
1 | NNc1ccc(C(=O)O)cc1 | inactive | 22 µM (active) and 30.9 µM (active) | inactive | inactive | inactive | inactive | inactive | inactive | inactive | inactive | inactive | inactive | inactive | inactive | inactive | inactive | inactive | inactive | – | –
2 | Cc1ccc([N+](=O)[O-])cc1N | inactive | inactive | inactive | inactive | inactive | inactive | inactive | inactive | inactive | inactive | inactive | inactive | inactive | inactive | inactive | – | inactive | inactive | inactive | inactive
3 | COC(=O)c1ccc(C=O)cc1 | inactive | inactive | inactive | inactive | inactive | inactive | inactive | inactive | inactive | inactive | inactive | inactive | inactive | inactive | inactive | – | inactive | inactive | inactive | inactive
4 | C=CCNCC=C | inactive | inactive | inactive | inactive | inactive | inactive | inactive | inactive | inactive | inactive | inactive | inactive | – | inactive | inactive | inactive | inactive | inactive | – | inactive
5 | NC(=O)c1cnccn1 | inactive | inactive | inactive | inactive | inactive | inactive | inactive | inactive | inactive | inactive | inactive | – | – | inactive | inactive | inactive | inactive | inactive | – | inactive
6 | CCCc1cc(=O)[nH]c(=S)[nH]1 | inactive | inactive | inactive | inactive | inactive | inactive | inactive | inactive | inactive | inactive | inactive | – | – | inactive | inactive | inactive | inactive | inactive | – | inactive
7 | C[C@]12CC[C@@H]3c4ccc(O)cc4CC[C@H]3[C@@H]1C[C@@H](O)[C@@H]2O | inactive | inactive | inactive | inactive | inactive | inactive | inactive | inactive | inactive | inactive | inactive | – | – | inactive | inactive | inactive | inactive | inactive | – | inactive
8 | OC(Cn1cncn1)(Cn1cncn1)c1ccc(F)cc1F | inactive | inactive | inactive | inactive | inactive | inactive | inactive | inactive | inactive | inactive | inactive | – | – | inactive | inactive | inactive | inactive | inactive | – | inactive
9 | COc1ccccc1OCC(O)CO (stereo not drawn) | inactive | inactive | inactive | inactive | inactive | inactive | inactive | inactive | inactive | inactive | inactive | – | – | inactive | inactive | inactive | inactive | – | – | inactive
10 | Cc1ncc([N+](=O)[O-])n1CCO | inactive | inactive | inactive | inactive | inactive | inactive | inactive | inactive | inactive | inactive | inactive | – | – | inactive | inactive | inactive | inactive | inactive | – | inactive
11 | Cn1c(=O)c2[nH]cnc2n(C)c1=O | inactive | inactive | inactive | inactive | inactive | inactive | inactive | inactive | inactive | inactive | inactive | – | – | inactive | inactive | inactive | inactive | inactive | – | –
12 | CC(C)(Oc1ccc(Cl)cc1)C(=O)O | inactive | inactive | inactive | inactive | inactive | inactive | inactive | inactive | inactive | inactive | inactive | – | – | inactive | inactive | inactive | inactive | inactive | – | inactive
13 | C/C=C/c1ccc(O)c(OC)c1 | inactive | inactive | inactive | inactive | inactive | inactive | inactive | inactive | inactive | inactive | inactive | – | – | inactive | inactive | inactive | inactive | – | – | inactive
14 | Cc1ccc([N+](=O)[O-])cc1S(=O)(=O)O | inactive | inactive | inactive | inactive | inactive | inactive | inactive | inactive | inactive | inactive | inactive | – | inactive | inactive | inactive | inactive | – | inactive | inactive | –
15 | S=c1nc[nH]c2nc[nH]c12 | inactive | inactive | inactive | inactive | inactive | inactive | inactive | inactive | inactive | inactive | 9.99 µM (active) and 7.93 µM (active) | – | – | inactive | inactive | inactive | inactive | inactive | – | inactive
